Active and inactive are the calls of the source. The rule behind the calls is not given here.
molecular target: Pantothenate synthetase (Mycobacterium tuberculosis (strain ATCC 25618 / H37Rv)) (UniProt P9WIL5); test: Recombinant Mtb pantothenate synthetase (PanC) inhibitors, coupled enzyme, confirmatory (AID 375); conditions: coupled enzyme assay; at 10 µM, stronger effect = higher value;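 note: 0% = full reaction with vehicle and 100% = no enzyme background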
Sequence (P9WIL5 whole entry, looked up): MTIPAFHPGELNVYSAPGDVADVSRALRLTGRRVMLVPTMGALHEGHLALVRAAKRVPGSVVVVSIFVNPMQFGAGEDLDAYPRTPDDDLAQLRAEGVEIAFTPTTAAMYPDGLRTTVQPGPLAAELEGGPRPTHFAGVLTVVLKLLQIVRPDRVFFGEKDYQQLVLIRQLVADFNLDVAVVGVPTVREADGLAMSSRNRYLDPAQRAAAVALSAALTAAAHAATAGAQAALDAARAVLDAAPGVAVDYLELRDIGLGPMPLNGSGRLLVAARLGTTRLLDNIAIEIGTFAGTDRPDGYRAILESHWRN

| Structure (SMILES) | inhibition |
| --- | --- |
| CCOC(=O)/C(C#N)=C1\Nc2ccccc2N=C1N(CC(C)C)CC(C)C | 6% (inactive) |
| Cc1cccc(N(C)C(=O)c2coc(=O)c3ccccc23)c1 | 0% (inactive) |
| CCC(=O)N/C(N)=N/c1nc(C)c2cc(OC)ccc2n1 | 0% (inactive) |
| CCCN(Cc1cc2ccc(C)cc2[nH]c1=O)C(=O)c1cccnc1 | 2% (inactive) |
| COc1ccc(-c2c(C(F)(F)F)oc3c(CN4CCN(C)CC4)c(O)ccc3c2=O)cc1 | 4% (inactive) |
| CC1(C)Cc2noc(N)c2C(C)(C)N1O | 0% (inactive) |
| Cc1oc(-c2ccccc2Cl)nc1CSCC(=O)N1CCCC1 | 1% (inactive) |
| Cc1ccc(S(=O)(=O)NCCC(=O)OCn2nnc3ccccc3c2=O)cc1 | 1% (inactive) |
| O=C1c2ccccc2C(Nc2ccc3nc(-c4cccnc4)[nH]c3c2)N1Cc1ccco1 (stereo unspecified) | 0% (inactive) |
| CCOC(=O)N1CCN(C(=O)c2cn(CC)c3cc(N4CCN(C)CC4)c(F)cc3c2=O)CC1 | 0% (inactive) |
| CCOC(=O)c1[nH]c(CSc2nnc(-c3ccc(OC)cc3)o2)c(C(=O)OCC)c1C | 0% (inactive) |
| Cc1ccc(-n2nnnc2SCC(=O)c2cc(C)n(-c3cc(C)on3)c2C)cc1 | 4% (inactive) |
| O=C(N1CCN(Cc2ccccc2)CC1)C12CC3CC(CC(C3)C1)C2 | 0% (inactive) |
| CCN(CC)C(=O)C1CCCc2c1[nH]c1ccc(Cl)cc21 (stereo unspecified) | 0% (inactive) |
| O=C(CCS(=O)(=O)c1cccc2nsnc12)NCc1ccccc1 | 0% (inactive) |
| C=CCc1c(C)nc(SC)nc1Nc1ccc(C(=O)O)cc1 | 6% (inactive) |

— PubChem BioAssay
